# Measurements as given in the supplement of paper PMC6411743.
# ± gives the standard deviation of the averaged measurements. Of roughly 6,200 targets only a part is listed; those with the largest changes were picked by preference.
# Compound: Nc1ncnc2c1ncn2[C@@H]1O[C@H](COP(=O)(O)OP(=O)(O)NP(=O)(O)O)[C@@H](O)[C@H]1O [adenylyl imidodiphosphate]
# Assay: NP40-soluble protein abundance relative to vehicle (solubility fold change) (ratio); higher = more soluble protein in presence of AMP-PNP
# Summary of the method: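 In three independent experiments, Jurkat crude lysate made by Dounce homogenisation was treated for 10 min at room temperature and then 3 min at 37 °C with eight concentrations ranging from 0.1 to 10 mM. It was then solubilised with 0.8% NP40 plus benzonase for 60 min at 4 °C and ultracentrifuged. The supernatant was TMT-labelled for LC-MS/MS, and each value is the fold change against the detergent-processed vehicle for the same replicate, using vsn-normalised intensities.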
# Sequence of UniProt Q8TBM8 (Q8TBM8 whole entry): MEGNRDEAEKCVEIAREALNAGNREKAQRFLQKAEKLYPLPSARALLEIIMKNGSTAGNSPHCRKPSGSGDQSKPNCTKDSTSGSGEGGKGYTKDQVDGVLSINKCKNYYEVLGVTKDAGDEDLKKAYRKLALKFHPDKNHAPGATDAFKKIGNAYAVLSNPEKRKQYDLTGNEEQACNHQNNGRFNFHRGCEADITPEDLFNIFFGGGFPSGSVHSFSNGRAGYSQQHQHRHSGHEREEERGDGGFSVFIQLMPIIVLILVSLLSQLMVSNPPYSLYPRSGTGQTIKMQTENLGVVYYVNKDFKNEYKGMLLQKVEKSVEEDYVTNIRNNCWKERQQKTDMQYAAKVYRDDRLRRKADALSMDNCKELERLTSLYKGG
# Sequence of UniProt Q6UXH1 (Q6UXH1 whole entry): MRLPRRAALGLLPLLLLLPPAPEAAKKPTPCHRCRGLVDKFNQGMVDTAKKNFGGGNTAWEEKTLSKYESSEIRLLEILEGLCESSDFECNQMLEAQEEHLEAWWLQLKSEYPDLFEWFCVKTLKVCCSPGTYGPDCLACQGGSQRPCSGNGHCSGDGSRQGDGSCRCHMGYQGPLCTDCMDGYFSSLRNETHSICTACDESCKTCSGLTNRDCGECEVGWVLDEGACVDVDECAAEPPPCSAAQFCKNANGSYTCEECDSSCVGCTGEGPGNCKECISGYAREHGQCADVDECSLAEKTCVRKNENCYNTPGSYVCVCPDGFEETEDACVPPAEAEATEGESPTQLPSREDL
# Sequence of UniProt Q6PI48 (Q6PI48 whole entry): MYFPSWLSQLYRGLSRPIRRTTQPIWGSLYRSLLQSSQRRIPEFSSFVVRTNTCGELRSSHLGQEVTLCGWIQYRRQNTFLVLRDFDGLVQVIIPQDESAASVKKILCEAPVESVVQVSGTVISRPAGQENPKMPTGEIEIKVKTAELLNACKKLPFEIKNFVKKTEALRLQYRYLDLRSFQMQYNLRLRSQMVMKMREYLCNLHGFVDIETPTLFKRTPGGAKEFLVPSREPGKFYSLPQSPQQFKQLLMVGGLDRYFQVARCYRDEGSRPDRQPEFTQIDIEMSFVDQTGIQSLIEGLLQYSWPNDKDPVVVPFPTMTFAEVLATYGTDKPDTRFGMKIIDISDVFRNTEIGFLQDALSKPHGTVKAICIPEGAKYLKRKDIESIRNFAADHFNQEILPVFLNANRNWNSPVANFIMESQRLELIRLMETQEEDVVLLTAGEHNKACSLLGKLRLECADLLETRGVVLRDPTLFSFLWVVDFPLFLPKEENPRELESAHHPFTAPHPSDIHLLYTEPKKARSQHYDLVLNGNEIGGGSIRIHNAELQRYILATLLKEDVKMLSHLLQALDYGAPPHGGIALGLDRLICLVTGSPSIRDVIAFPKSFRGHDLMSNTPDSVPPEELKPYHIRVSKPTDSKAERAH
# Sequence of UniProt Q5RI15 (Q5RI15 whole entry): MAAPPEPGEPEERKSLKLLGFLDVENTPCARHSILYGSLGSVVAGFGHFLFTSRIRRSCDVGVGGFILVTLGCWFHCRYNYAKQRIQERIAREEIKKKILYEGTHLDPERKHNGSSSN
# Sequence of UniProt Q6P1L5 (Q6P1L5 whole entry): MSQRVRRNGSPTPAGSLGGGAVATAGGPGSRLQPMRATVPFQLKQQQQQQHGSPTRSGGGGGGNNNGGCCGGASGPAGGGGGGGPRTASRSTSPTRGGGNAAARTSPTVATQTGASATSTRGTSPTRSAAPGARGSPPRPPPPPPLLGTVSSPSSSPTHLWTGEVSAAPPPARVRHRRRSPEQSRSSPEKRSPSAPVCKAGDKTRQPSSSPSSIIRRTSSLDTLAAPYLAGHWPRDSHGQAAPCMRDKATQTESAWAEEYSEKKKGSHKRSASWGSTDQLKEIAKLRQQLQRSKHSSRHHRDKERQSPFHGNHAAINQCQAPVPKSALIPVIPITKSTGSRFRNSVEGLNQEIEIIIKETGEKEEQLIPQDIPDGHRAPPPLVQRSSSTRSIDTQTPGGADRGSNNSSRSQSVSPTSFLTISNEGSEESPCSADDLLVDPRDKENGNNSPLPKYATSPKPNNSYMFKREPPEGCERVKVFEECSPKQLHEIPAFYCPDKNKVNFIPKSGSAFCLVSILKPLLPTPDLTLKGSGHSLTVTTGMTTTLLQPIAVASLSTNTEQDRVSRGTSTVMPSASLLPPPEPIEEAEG
# Sequence of UniProt Q8TEX9 (Q8TEX9 whole entry): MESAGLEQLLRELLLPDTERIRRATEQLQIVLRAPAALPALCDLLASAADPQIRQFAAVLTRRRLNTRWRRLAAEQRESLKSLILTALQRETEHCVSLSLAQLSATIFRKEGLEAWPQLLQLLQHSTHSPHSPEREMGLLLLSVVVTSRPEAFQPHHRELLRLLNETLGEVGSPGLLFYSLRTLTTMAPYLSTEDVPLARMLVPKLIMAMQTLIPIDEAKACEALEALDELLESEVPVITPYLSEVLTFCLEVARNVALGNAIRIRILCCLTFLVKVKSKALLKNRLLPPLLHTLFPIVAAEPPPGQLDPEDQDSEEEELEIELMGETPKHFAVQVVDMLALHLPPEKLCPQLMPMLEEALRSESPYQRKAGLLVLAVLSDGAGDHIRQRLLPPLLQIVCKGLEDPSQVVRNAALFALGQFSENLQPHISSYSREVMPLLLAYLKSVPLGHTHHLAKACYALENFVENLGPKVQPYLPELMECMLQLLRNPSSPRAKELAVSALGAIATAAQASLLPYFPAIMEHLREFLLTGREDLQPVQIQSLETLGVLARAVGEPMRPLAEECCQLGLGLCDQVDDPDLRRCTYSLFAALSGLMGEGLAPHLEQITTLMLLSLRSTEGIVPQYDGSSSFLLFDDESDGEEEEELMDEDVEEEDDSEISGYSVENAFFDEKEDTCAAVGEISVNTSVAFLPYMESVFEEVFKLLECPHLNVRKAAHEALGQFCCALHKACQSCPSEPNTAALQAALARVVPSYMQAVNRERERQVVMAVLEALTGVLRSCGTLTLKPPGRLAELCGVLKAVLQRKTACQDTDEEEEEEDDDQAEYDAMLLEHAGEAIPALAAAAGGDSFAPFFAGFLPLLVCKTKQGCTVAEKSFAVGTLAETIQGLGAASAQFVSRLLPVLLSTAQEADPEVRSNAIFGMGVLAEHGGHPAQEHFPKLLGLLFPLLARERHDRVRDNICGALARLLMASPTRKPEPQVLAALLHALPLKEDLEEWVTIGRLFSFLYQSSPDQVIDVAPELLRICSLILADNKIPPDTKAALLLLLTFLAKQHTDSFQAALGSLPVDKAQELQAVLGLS
# Sequence of UniProt Q8N3D4 (Q8N3D4 whole entry): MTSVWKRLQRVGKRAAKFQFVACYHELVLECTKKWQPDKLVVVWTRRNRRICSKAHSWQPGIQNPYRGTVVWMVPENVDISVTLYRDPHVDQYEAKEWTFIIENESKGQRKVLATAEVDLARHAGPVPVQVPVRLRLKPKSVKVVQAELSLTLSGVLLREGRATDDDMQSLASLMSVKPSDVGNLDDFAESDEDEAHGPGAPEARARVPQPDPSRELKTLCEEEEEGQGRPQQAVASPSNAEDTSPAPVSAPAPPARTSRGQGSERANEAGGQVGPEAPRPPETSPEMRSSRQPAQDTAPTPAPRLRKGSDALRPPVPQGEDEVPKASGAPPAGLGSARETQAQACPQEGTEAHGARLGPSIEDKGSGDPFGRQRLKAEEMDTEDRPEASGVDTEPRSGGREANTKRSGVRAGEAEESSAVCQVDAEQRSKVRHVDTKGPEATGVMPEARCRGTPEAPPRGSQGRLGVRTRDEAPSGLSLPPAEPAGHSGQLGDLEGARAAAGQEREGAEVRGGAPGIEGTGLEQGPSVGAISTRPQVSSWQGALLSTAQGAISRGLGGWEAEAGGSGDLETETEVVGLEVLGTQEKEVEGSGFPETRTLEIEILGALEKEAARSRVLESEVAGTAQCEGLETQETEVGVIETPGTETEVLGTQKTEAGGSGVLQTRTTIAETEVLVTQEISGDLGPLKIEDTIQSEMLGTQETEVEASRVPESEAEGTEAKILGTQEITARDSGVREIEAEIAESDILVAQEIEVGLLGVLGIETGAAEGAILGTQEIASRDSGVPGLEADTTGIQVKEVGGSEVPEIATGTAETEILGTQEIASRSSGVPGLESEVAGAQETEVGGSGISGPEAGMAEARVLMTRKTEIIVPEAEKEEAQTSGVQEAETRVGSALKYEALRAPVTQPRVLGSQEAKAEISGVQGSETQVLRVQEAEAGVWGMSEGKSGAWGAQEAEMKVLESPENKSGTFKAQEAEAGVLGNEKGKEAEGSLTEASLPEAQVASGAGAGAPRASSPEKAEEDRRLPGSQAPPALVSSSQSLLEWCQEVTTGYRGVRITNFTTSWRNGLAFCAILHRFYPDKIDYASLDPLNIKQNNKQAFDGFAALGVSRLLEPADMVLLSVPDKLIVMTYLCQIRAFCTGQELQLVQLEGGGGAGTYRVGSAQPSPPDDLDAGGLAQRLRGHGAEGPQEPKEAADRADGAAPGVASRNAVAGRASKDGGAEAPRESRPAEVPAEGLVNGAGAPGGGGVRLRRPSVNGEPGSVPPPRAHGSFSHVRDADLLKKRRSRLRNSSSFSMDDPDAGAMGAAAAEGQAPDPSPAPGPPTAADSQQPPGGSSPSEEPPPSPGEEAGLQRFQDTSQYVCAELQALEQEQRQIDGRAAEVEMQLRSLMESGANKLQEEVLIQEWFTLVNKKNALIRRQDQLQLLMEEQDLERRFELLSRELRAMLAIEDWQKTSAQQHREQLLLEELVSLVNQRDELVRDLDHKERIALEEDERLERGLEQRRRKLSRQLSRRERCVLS
# Sequence of UniProt Q96C36 (Q96C36 whole entry): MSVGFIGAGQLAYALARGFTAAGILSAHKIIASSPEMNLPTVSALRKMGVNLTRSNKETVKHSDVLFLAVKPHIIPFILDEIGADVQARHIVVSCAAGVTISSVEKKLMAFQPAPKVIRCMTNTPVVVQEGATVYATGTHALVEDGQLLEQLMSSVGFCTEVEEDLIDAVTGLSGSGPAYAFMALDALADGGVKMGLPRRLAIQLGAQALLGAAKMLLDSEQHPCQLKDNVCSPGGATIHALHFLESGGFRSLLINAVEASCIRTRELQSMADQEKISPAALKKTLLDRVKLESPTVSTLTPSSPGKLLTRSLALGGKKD
Target,NP40-soluble protein abundance (concentration: 1mM),NP40-soluble protein abundance (concentration: 2mM),NP40-soluble protein abundance (concentration: 4mM),NP40-soluble protein abundance (concentration: 6mM),NP40-soluble protein abundance (concentration: 8mM),NP40-soluble protein abundance (concentration: 10mM)
UniProt Q8N3X1|Q8N3X1-2,1.04 ± 0.042,1.12 ± 0.093,1.21 ± 0.11,1.45 ± 0.15,1.49 ± 0.17,1.58 ± 0.24
PCGF5 (UniProt Q86SE9),1.01 ± 0.043,1.01 ± 0.029,1.01 ± 0.065,0.967 ± 0.054,0.974 ± 0.039,0.945 ± 0.036
PYCR2 (UniProt Q96C36),0.98 ± 0.028,1.01 ± 0.051,0.997 ± 0.013,1.01 ± 0.011,0.9755 ± 0.0097,1 ± 0.032
UniProt Q8TB61|Q8TB61-2|Q8TB61-3,0.968 ± 0.041,0.969 ± 0.045,0.965 ± 0.045,0.953 ± 0.034,0.951 ± 0.042,0.989 ± 0.019
UniProt Q16630-2|Q16630,1.067 ± 0.004,1.12 ± 0.043,1.149 ± 0.0081,1.22 ± 0.025,1.3 ± 0.017,1.51 ± 0.045
UniProt Q5F1R6|Q5F1R6-3,1.044 ± 0.0025,1.12 ± 0.041,1.123 ± 0.0067,1.11 ± 0.066,1.09 ± 0.019,1.11 ± 0.035
DDX51 (UniProt Q8N8A6),1.06 ± 0.018,1.09 ± 0.02,1.15 ± 0.059,1.2 ± 0.038,1.24 ± 0.033,1.423 ± 0.014
CLYBL (UniProt Q8N0X4),1.01 ± 0.016,0.978 ± 0.013,1 ± 0.02,0.982 ± 0.043,0.9692 ± 0.0037,0.9819 ± 0.0062
NUBPL (UniProt Q8TB37),1 ± 0.045,1.01 ± 0.057,1.02 ± 0.05,1.06 ± 0.092,1.03 ± 0.092,1.05 ± 0.076
UniProt Q86W42|Q86W42-2,1.17 ± 0.087,1.25 ± 0.065,1.36 ± 0.11,1.49 ± 0.1,1.65 ± 0.18,1.67 ± 0.27
UniProt Q460N5|Q460N5-1,1.02 ± 0.02,0.993 ± 0.046,1.04 ± 0.039,0.9762 ± 0.0066,1.01 ± 0.029,0.9765 ± 0.0028
UniProt Q16666|Q16666-2,1.06 ± 0.052,1.11 ± 0.023,1.22 ± 0.069,1.43 ± 0.14,1.49 ± 0.14,1.53 ± 0.19
DNAJB14 (UniProt Q8TBM8),0.975 ± 0.025,0.987 ± 0.066,0.971 ± 0.028,0.953 ± 0.039,0.952 ± 0.035,0.947 ± 0.035
UniProt Q15390|H0YBZ4|Q15390-2,1.008 ± 0.0075,1.05 ± 0.071,1.01 ± 0.02,1 ± 0.011,0.9719 ± 0.0073,0.989 ± 0.021
FAM117B (UniProt Q6P1L5),0.99 ± 0.022,1.07 ± 0.04,1.01 ± 0.025,1.005 ± 0.01,0.9688 ± 0.0059,1.01 ± 0.022
DNTTIP2 (UniProt Q5QJE6),1.1 ± 0.036,1.2 ± 0.022,1.27 ± 0.06,1.34 ± 0.083,1.4 ± 0.12,1.53 ± 0.16
FIG4 (UniProt Q92562),1 ± 0.022,1.04 ± 0.024,1.06 ± 0.04,1.02 ± 0.024,0.9942 ± 0.0076,0.9926 ± 0.0034
UniProt Q16611|Q16611-2,0.994 ± 0.035,0.952 ± 0.016,0.985 ± 0.043,0.96 ± 0.023,0.974 ± 0.032,0.932 ± 0.026
EIF4EBP1 (UniProt Q13541),0.949 ± 0.016,1.032 ± 0.008,0.998 ± 0.1,0.9563 ± 0.0018,0.961 ± 0.059,0.96 ± 0.047
UniProt Q86U86|Q86U86-8,1.051 ± 0.009,1.1 ± 0.014,1.15 ± 0.017,1.226 ± 0.008,1.29 ± 0.035,1.37 ± 0.09
UniProt Q8WUQ7|Q8WUQ7-2,1.05 ± 0.027,1.05 ± 0.027,1.09 ± 0.03,1.06 ± 0.023,1.06 ± 0.031,1.11 ± 0.063
DARS2 (UniProt Q6PI48),0.939 ± 0.049,0.861 ± 0.12,0.924 ± 0.016,0.918 ± 0.036,0.942 ± 0.021,0.89 ± 0.012
EXOSC6 (UniProt Q5RKV6),1.04 ± 0.032,1.03 ± 0.041,1.08 ± 0.018,1.12 ± 0.036,1.14 ± 0.052,1.14 ± 0.074
UniProt Q86VP1-2|Q86VP1-4|B8ZZD4,0.977 ± 0.039,1.01 ± 0.026,0.963 ± 0.024,0.935 ± 0.038,0.925 ± 0.033,0.936 ± 0.031
NONO (UniProt Q15233),1.09 ± 0.048,1.17 ± 0.064,1.22 ± 0.056,1.39 ± 0.12,1.45 ± 0.15,1.56 ± 0.18
UniProt Q8NDV3-2|Q8NDV3-3,0.953 ± 0.039,0.942 ± 0.011,0.928 ± 0.015,0.977 ± 0.0022,0.945 ± 0.025,0.944 ± 0.033
UniProt Q8WZA9,1.03 ± 0.023,1.08 ± 0.07,1.04 ± 0.059,0.988 ± 0.028,0.981 ± 0.021,0.989 ± 0.067
UniProt Q14156|Q14156-2,0.9764 ± 0.0041,0.961 ± 0.041,0.9737 ± 0.0064,0.952 ± 0.023,0.973 ± 0.015,0.953 ± 0.018

Target,NP40-soluble protein abundance (concentration: 1mM),NP40-soluble protein abundance (concentration: 2mM),NP40-soluble protein abundance (concentration: 4mM),NP40-soluble protein abundance (concentration: 6mM),NP40-soluble protein abundance (concentration: 8mM),NP40-soluble protein abundance (concentration: 10mM)
EHBP1L1 (UniProt Q8N3D4),1.06 ± 0.028,1.11 ± 0.099,1.07 ± 0.11,1.02 ± 0.034,1.01 ± 0.059,1.01 ± 0.08
FAM91A1 (UniProt Q658Y4),0.958 ± 0.033,0.915 ± 0.068,0.961 ± 0.031,0.99 ± 0.041,1.01 ± 0.034,0.975 ± 0.054
KBTBD7 (UniProt Q8WVZ9),0.977 ± 0.014,0.9633 ± 0.004,0.959 ± 0.025,0.987 ± 0.01,1.03 ± 0.018,0.988 ± 0.03
UniProt Q5XUX1|Q5XUX1-3|Q5XUX1-2,0.986 ± 0.017,0.96 ± 0.042,0.976 ± 0.026,0.993 ± 0.021,0.982 ± 0.024,0.969 ± 0.028
CAND1 (UniProt Q86VP6),0.971 ± 0.024,0.947 ± 0.03,0.983 ± 0.035,1.01 ± 0.084,1.03 ± 0.044,0.992 ± 0.058
UniProt Q7L4P6|Q7L4P6-2,1.21 ± 0.13,1.37 ± 0.095,1.2 ± 0.15,1.14 ± 0.16,1.03 ± 0.043,1.23 ± 0.19
UniProt Q7Z7K6|Q7Z7K6-3,1.08 ± 0.068,1.153 ± 0.0086,1.3 ± 0.087,1.51 ± 0.12,1.72 ± 0.052,2.1 ± 0.13
UniProt Q6ZRI6|Q6ZRI6-2|H3BMJ2,0.9914 ± 0.0011,1.01 ± 0.044,1.01 ± 0.018,0.992 ± 0.029,1 ± 0.018,0.99766 ± 5.3e-05
UniProt Q13362-2|Q13362-3|Q13362-4,0.982 ± 0.017,1.04 ± 0.036,0.989 ± 0.018,0.976 ± 0.036,0.948 ± 0.018,0.966 ± 0.043
PMVK (UniProt Q15126),0.948 ± 0.0098,0.931 ± 0.018,0.973 ± 0.045,1.04 ± 0.07,1.04 ± 0.061,1.02 ± 0.052
UniProt Q6UXH1|Q6UXH1-4|Q6UXH1-5|Q6UXH1-6,1.01 ± 0.032,1.07 ± 0.056,1.01 ± 0.029,0.964 ± 0.019,0.956 ± 0.045,1.01 ± 0.029
UniProt Q6PI47,0.873 ± 0.06,0.905 ± 0.046,0.947 ± 0.051,1 ± 0.023,1.08 ± 0.047,1.1 ± 0.064
UniProt Q14677|Q14677-2|Q14677-3,0.999 ± 0.026,1.03 ± 0.069,0.983 ± 0.052,1 ± 0.026,0.974 ± 0.03,1.03 ± 0.043
PRPF8 (UniProt Q6P2Q9),0.989 ± 0.039,0.892 ± 0.15,0.979 ± 0.085,0.966 ± 0.098,1.05 ± 0.13,1.02 ± 0.16
TGFBRAP1 (UniProt Q8WUH2),0.96 ± 0.042,0.89 ± 0.093,0.93 ± 0.048,0.895 ± 0.064,0.916 ± 0.047,0.889 ± 0.052
UniProt Q93073|Q93073-2,0.997 ± 0.026,1.01 ± 0.046,0.978 ± 0.039,0.996 ± 0.013,0.972 ± 0.024,0.971 ± 0.027
UniProt Q5RI15|Q5RI15-2,1.12 ± 0.073,1.13 ± 0.1,1.05 ± 0.034,1.1 ± 0.044,1.05 ± 0.049,1.11 ± 0.04
UniProt Q8TEX9|Q8TEX9-2,1.01 ± 0.026,0.974 ± 0.059,0.99 ± 0.017,0.9956 ± 0.0059,1.007 ± 0.0054,0.981 ± 0.025
UniProt Q86Y56,0.976 ± 0.045,0.931 ± 0.038,0.977 ± 0.037,1.01 ± 0.022,0.997 ± 0.055,0.991 ± 0.04
UniProt Q6RI45|Q6RI45-2|Q6RI45-3|Q6RI45-4|Q6RI45-5,0.999 ± 0.016,0.9969 ± 0.0018,0.986 ± 0.016,0.9818 ± 0.0045,1 ± 0.043,1 ± 0.022
UniProt Q8N122|Q8N122-3,1.01 ± 0.031,0.955 ± 0.021,0.985 ± 0.011,0.972 ± 0.013,0.967 ± 0.018,0.994 ± 0.034
HP1BP3 (UniProt Q5SSJ5),0.963 ± 0.042,1.06 ± 0.063,1.03 ± 0.065,1.16 ± 0.017,1.18 ± 0.069,1.39 ± 0.15
UniProt Q15599|Q15599-2,1.01 ± 0.046,1.05 ± 0.042,1.04 ± 0.035,1.05 ± 0.038,1.04 ± 0.038,1.03 ± 0.045
UniProt Q5H8A4-5,0.979 ± 0.011,0.971 ± 0.019,0.983 ± 0.034,0.92 ± 0.01,0.9558 ± 0.0061,0.952 ± 0.016
UniProt Q8NBP0|Q8NBP0-2,0.998 ± 0.019,0.97 ± 0.025,0.9847 ± 0.0052,0.984 ± 0.025,0.992 ± 0.032,0.991 ± 0.027
MTDH (UniProt Q86UE4),1.13 ± 0.046,1.3 ± 0.16,1.32 ± 0.073,1.46 ± 0.2,1.47 ± 0.17,1.58 ± 0.17
UniProt Q86UK7|Q86UK7-3|Q86UK7-2,1.03 ± 0.043,1.03 ± 0.022,1.07 ± 0.031,1.08 ± 0.038,1.1 ± 0.048,1.11 ± 0.07
